# Compound activity (PubChem BioAssay)
# A selection: hits, their analogues and other compounds. The true share with any hit is near 4.3%.
# ADAM10 inh: inhibitors of human ADAM10; actives 0.62% (n = 370,000); inhibition, % at 7 µM; O14672; recombinant ADAM10, EDANS/DABCYL FRET peptide cleavage, 3 h;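 active = inhibition above a per-campaign cutoff equal to the mean of compounds falling between control-based bounds plus 3 SD, cut at about 20% in these data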;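 also: 0% = DMSO wells while the 100% control is not disclosed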
# NR3A LBD binder: modulates the human NR3A ligand-binding domain; NR3A LBD differential scanning fluorimetry, Tm shift; 0% = protein alone, 100% = glycine-bound protein; actives 2.5% (n = 340,000); Tm shift relative to glycine control, % at 25 µM;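 active = melting temperature shift of at least 10% of the positive control shift, at one fixed dose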
# ADAM17 inh: ADAM17 inhibition, QFRET primary screen; inhibition, % at 6.95 µM; AID 720648; recombinant ADAM17, EDANS/DABCYL FRET peptide cleavage; actives 0.83% (n = 370,000); P78536;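 active = inhibition above the mean of compounds lying between control limits plus 3 SD, set per campaign, cut at about 8.5% in these data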;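 also: 0% = DMSO-only wells as the low control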
# HGIII-sPLA2 inh: Inhibits HGIII-sPLA2 liposome hydrolysis, primary screen; Q9NZ20; QFRET BODIPY PC-A2 liposome hydrolysis, fluorescence; inhibition, % at 12.2 µM; actives 0.56% (n = 370,000);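 active = inhibition above mean plus 3 SD of compounds lying within the high and low control bounds, cut at about 19% in these data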;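 also: 0% = median of test compound wells and 100% = no enzyme DMSO wells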
# Target sequence (Q9NZ20 whole entry, looked up): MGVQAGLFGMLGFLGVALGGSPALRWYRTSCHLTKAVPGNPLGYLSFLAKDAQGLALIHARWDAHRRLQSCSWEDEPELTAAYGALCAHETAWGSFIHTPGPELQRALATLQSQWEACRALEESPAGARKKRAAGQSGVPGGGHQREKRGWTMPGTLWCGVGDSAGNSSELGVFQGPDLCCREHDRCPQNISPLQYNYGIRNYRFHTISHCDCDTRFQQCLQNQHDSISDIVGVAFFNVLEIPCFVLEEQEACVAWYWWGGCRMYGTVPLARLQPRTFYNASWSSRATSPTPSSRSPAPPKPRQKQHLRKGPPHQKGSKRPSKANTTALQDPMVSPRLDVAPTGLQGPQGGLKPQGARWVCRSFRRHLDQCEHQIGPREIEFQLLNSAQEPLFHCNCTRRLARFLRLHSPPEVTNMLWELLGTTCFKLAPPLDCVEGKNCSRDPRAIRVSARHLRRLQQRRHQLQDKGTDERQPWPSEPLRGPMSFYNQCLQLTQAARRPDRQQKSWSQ
# FAS TE block: FAS thioesterase (human) inhibition | P49327 | recombinant FAS-TE, OMFH fluorogenic substrate, fluorescence endpoint | inhibition, % at 15 µM | actives 0.67% (n = 360,000) | AID 602261;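 active = compounds whose normalised, plate-corrected inhibition of enzyme fluorescence in the single-dose primary screen is 50% or more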;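 also: 0% = DMSO with enzyme and 100% = substrate without enzyme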
# * hit, by the source's call; i = inactive; . = no result shown.
SMILES,ADAM10 inh,NR3A LBD binder,ADAM17 inh,HGIII-sPLA2 inh,FAS TE block
COc1cc2c(cc1OC)C(C)N(C(=O)c1cc(C)on1)CC2 (configuration not stated),-10,13*,-2,4,-5
CCC(=O)Nc1ccc(NC(=O)c2oc3ccccc3c2C)cc1,10,29*,4,-7,1
COc1ccc(N=C2S/C(=C\c3ccc(OCC(=O)O)cc3)C(=O)N2CCc2c[nH]c3ccccc23)cc1,19,0,9.2*,-52,8
COc1cc(/C=N/NS(=O)(=O)c2ccc(C)cc2)ccc1OCc1cccc(C(=O)O)c1,-8,0,-1,-9,0
Cc1ccc(Cn2cc(CN3[C@@H](CC(C)C)COc4cccc(F)c4S3(=O)=O)nn2)cc1,-4,.,-3,-1,.
O=C(Nc1cccc(O)c1)c1cc(-c2cccs2)on1,2,15*,1,-22,1
Cc1ccc(-c2c(C(=O)O)c(C(=O)O)c3n2CSC3)cc1,-5,0,-5,-9,-7
COC(=O)N(C)C[C@H]1OCc2cn(nn2)CCCC(=O)N([C@H](C)CO)C[C@@H]1C,5,.,0,3,.
O=C(c1cccc(C(F)(F)F)c1)N1CC[C@H]2[C@H](CCCN2Cc2ccc(F)cc2)C1,-7,.,-2,0,.
Cn1ccc2ccc(-c3ccc4c(c3)[C@]3(CCC[C@@H](OCc5ccccc5)[C@@H]3NC(=O)CCc3ccccc3)C(=O)N4Cc3ccccc3)cc21,-2,.,0,11,.
CC(=O)c1cc(-c2cnn(Cc3ccccc3)c2)c(=O)n2c1CCC2,2,.,3,0,.
COC(=O)[C@H](CC(C)C)N(Cc1cn(Cc2ccc(C)cc2)nn1)S(=O)(=O)c1ccccc1Br,11,.,5,-10,.
COc1ccc(NC(=O)COc2cccc(-n3cnnn3)c2)cc1,6,15*,-2,-2,1
Cc1n[nH]c2ccc(Br)cc2c1=O,-14,.,-4,6,-7
N#CCC[C@@H]1CC[C@]2(CCCN(C(=O)c3cccnc3)C2)O1,3,.,3,-1,.
COc1ccc(C#Cc2c(-c3ccccc3OC)oc3ccccc23)cc1,-20,.,-6,3,.
COc1ccc(/C=N\NC(=O)c2cc3c(ccc4ccccc43)o2)cc1O,-52,25*,-25,-25,6
COc1ccc(NC(=O)Nc2ccc(Br)c(C)c2)cc1,-1,25*,1,-3,2
Cc1ccc(NC(=O)c2cc3ccccc3o2)cc1Cl,-24,35*,0,-11,36
[O-][n+]1c2ccccc2cc2ccccc21,i,46*,-262,6,-4
CCOC(=O)CN1C(=O)[C@]2(OCCC=C[C@H]2C)c2c(Br)cccc21,2,.,-3,-1,.
CCNC(=O)/C(C#N)=C/c1c(N(Cc2ccccc2)Cc2ccccc2)nc2ccccn2c1=O,-2,22*,0,-13,26
C=CCNc1cccc2c1S(=O)(=O)N[C@H](Cc1ccccc1)CO2,-7,.,0,-9,.
CCCCN1CC(=O)N2[C@H](C[C@@]3(n4ccc5ccccc54)c4ccccc4N(S(=O)(=O)c4ccccc4)[C@@H]23)C1=O,4,.,4,-7,.
COc1cc(Nc2ccccc2Cl)c([N+](=O)[O-])nc1[N+](=O)[O-],2,11*,2,0,13
CC1=NN(C(N)=S)C(=O)C1N=Nc1ccc(O)cc1 (configuration not stated),4,-2,4,1,-6
C[C@H](CO)N1C[C@H](C)[C@@H](CN(C)C(=O)Nc2ccccc2)Oc2ccc(NC(=O)Nc3ccc(C(F)(F)F)cc3)cc2C1=O,13,11*,5,-25,10
C=CCc1cccc(C=NNC(=O)c2ccco2)c1O,-37,.,-4,-1,.
CN(C)c1ccc(C(=O)NC2CCCCN(Cc3ccc(Cl)cc3)C2=O)cc1 (configuration not stated),9,.,0,1,.
O=[N+]([O-])c1ccc(N/N=C/c2cccc(O)c2)cc1,2,26*,8,-33,12
